In PubChem BioAssay (NCATS):
Results filed as inconclusive are left out. Calls of active or inactive are those of the source. The call rests on the fitted dose curve; in most records, active means well fitted inhibition curve with a large enough effect; inconclusive means small, poorly fitted or top-dose-only effect; inactive means no such curve, though single readings can be large or run the other way.

Target: Protein phosphatase 1D (Homo sapiens) (UniProt O15297)
Assay: RapidFire Mass Spectrometry qHTS Assay for Modulators of WT P53-Induced Phosphatase 1 (WIP1) (AID 1347424)
Conditions: WIP1 dephosphorylation of phosphopeptide, RapidFire MS; series mostly up to 63 µM; activity change, negative = inhibition: at the top concentration
Description: Assay Provider (PI): Nathan Coussens Ph. D.
National Center for Advancing Translational Sciences (NCATS), Rockville, MD
National Institute of Health (NIH), Bethesda, Maryland
WT P53-Induced Phosphatase 1 (WIP1) is a member of the magnesium-dependent serine/threonine protein phosphatase (PPM) family and is induced by P53 in response to DNA damage. In several human cancers, the WIP1 protein is overexpressed, which is generally associated with a worse prognosis. Although WIP1 is an attractive therapeutic target, no potent, selective, and bioactive small-molecule modulator with favorable pharmacokinetics has been reported. Phosphatase enzymes are among the most challenging targets for small molecules because of the difficulty of achieving both modulator selectivity and bioavailability. Another major obstacle has been the availability of robust and physiologically relevant phosphatase assays that are suitable for high-throughput screening.
Here, we describe two orthogonal biochemical WIP1 activity assays that utilize phosphopeptides from native WIP1 substrates. We optimized a RapidFire MS assay to quantify the enzymatically dephosphorylated peptide reaction product in a 384-well format. Additionally, a redshifted Rhodamine-PBP fluorescence assay was optimized in a 1,536-well format to enable real-time WIP1 activity measurements through the detection of the orthogonal reaction product, Pi. We validated these two optimized assays by quantitative high-throughput screening against the National Center for Advancing Translational Sciences (NCATS) Pharmaceutical Collection and used secondary assays to confirm and evaluate inhibitors identified in the primary screen.
SEQUENCE No. (e.g., 1, 2, 3, etc.); […] (e.g., Cells, Incubation, Reagent, etc.); VALUE; DESCRIPTION
1; Reagent; 50 uL; dispensed assay buffer: 0.1% formic acid in water (10 uL : 40 uL) solution in column 1
3; Library Compounds; 63 nL; library compounds in DMSO, columns 3-24
4; Control Compounds; 63 nL; DMSO in wells I-P, columns 1-2, GSK830371 (10 uM, final) in wells A-H, column 2
5; Time; 1 hr; incubation
6; Substrate; 2 uL; VEPPL-pS-QETFS (10 uM) in assay buffer, column 2-24
7; Time; 5 min; incubation
8; Reagent; 2 uL; 0.5% formic acid in water, columns 2-24
9; Reagent; 38 uL; VEPPL-S-QETF*S in 0.1% formic acid, columns 2-24
10; Detection; mass spec; RapidFire mass spectrometry
NOTES (numbers refer to sequence above)
1, 2, 6; dispensed reagent in White Nunc 384-well PP microplates (264573); assay buffer: 50 mM Tris-HCl pH 7.5, 30 mM MgCl2, 1 mM TCEP, 0.1 mM EGTA, 75 ug/mL BSA.
2, 6, 8, 9; Dispensed with BioRaptr (Beckman Coulter)
2, 6, 9; Final concentrations: 10 nM WIP1; 2 uM VEPPL-pS-QETFS; 1 uM VEFFL-S-QETF*S
3 & 4; Kalypsys Pintool transfer (Wako USA), Tip wash sequence: water, DMSO, methanol, 20 sec vacuum dry.
5 & 7; incubation at room temperature
10; RapidFire mass spectrometry read using the Agilent RapidFire 360 (Clausse, 2019)
Clausse V, et al. Physiologically relevant orthogonal assay for the discovery of small-molecule modulators of WIP1 […] in high-throughput screens. J Biol Chem. 2019, 294(46): 17654-17668. doi:10.1074/jbc.RA119.010201

Chain of Protein phosphatase 1D (Homo sapiens) (O15297 whole entry, looked up): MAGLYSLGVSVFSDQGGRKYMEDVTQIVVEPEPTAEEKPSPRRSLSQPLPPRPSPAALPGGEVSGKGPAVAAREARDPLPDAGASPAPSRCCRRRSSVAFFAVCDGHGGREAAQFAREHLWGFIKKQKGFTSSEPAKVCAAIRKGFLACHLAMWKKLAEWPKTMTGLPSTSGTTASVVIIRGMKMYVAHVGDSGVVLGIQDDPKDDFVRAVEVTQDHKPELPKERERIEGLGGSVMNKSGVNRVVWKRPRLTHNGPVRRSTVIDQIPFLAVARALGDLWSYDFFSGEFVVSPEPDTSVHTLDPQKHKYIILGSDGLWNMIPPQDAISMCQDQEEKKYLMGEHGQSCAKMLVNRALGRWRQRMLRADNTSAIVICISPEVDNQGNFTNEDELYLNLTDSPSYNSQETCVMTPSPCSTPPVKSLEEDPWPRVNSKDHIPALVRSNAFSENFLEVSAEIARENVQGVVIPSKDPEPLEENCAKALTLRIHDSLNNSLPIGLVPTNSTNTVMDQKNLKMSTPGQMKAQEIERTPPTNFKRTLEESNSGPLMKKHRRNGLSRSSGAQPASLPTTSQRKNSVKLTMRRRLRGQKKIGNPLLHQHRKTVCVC

| SMILES | activity change, negative = inhibition |
| --- | --- |
| O=C(O)CCC(=O)O | 4.4% (inactive) |
| Cc1ncc(CO)c(CN)c1O | -13.8% (inactive) |
| O[C@@H]1CO[C@H]2[C@@H]1OC[C@@H]2O | -10.2% (inactive) |
| CC(=O)Oc1cccc(O)c1 | -0.663% (inactive) |
| CCCCCCCCCCC(CO)CCCCCCCC (stereo not given) | 16.2% (inactive) |
| COc1ccccc1Oc1c(NS(=O)(=O)c2ccc(C(C)(C)C)cc2)nc(-c2ncccn2)nc1OCCO | 21.5% (inactive) |
| Cc1cc(C)nc(NS(=O)(=O)c2ccc(N)cc2)n1 | -11% (inactive) |
| CCc1nnc(NS(=O)(=O)c2ccc(N)cc2)s1 | -7.16% (inactive) |
| CC[N+](CC)(CC(=O)Nc1c(C)cccc1C)Cc1ccccc1 | -1.09% (inactive) |
| CC[C@H](C)[C@H](N)C(=O)O | -3.68% (inactive) |
| NCc1ccc(S(N)(=O)=O)cc1 | 7.64% (inactive) |
| CCN(CC)S(=O)(=O)c1ccc(C(=O)O)cc1 | -2.37% (inactive) |
| Nc1ncnc(Nc2ccccc2)n1 | 0.0296% (inactive) |
| COc1ccc(NS(=O)(=O)c2ccc(N)cc2)nn1 | -0.448% (inactive) |
| CC(C)CCOC(=O)c1ccc(N(C)C)cc1 | 7.23% (inactive) |
| O=C(Cn1ccnc1[N+](=O)[O-])NCc1ccccc1 | -8.64% (inactive) |
| CC(=O)N[C@H]1[C@H]([C@H](O)[C@H](O)CO)OC(C(=O)O)=C[C@@H]1N=C(N)N | 5.06% (inactive) |
| C[C@H]1COc2c(C3(N)CC3)c(F)cc3c(=O)c(C(=O)O)cn1c23 | 0.661% (inactive) |
| Cc1cc(=O)[nH]c(=S)[nH]1 | 2.82% (inactive) |
| CC1CC(OC(=O)c2ccccc2O)CC(C)(C)C1 (stereo not given) | -11.9% (inactive) |

| SMILES | activity change, negative = inhibition |
| --- | --- |
| O=c1[nH]c(=O)c2ccccc2o1 | 0.336% (inactive) |
| NS(=O)(=O)c1cc(C2(O)NC(=O)c3ccccc32)ccc1Cl (stereo not given) | 1.97% (inactive) |
| C=CCOc1ccccc1OCC(O)CNC(C)C (stereo not given) | -5.6% (inactive) |
| COc1cc(O)cc(O)c1 | -2.98% (inactive) |
| Cc1onc(-c2ccccc2)c1-c1ccc(S(N)(=O)=O)cc1 | -6.32% (inactive) |
| CCOC(=O)[C@H](CCc1ccccc1)N[C@@H](C)C(=O)N1Cc2cc(OC)c(OC)cc2C[C@H]1C(=O)O | 4.39% (inactive) |
| CC1CCN(CCCC(=O)c2ccc(F)cc2)CC1 | 3.61% (inactive) |
| CC(C)(C)NCC(O)COc1cccc2c1CCC(=O)N2 (stereo not given) | -0.337% (inactive) |
| CC(=O)Nc1ccc(OCCOCCOc2ccc(NC(C)=O)cc2)cc1 | -7.45% (inactive) |
| O=C1c2cccc(O)c2C(=O)c2c(O)cccc21 | -8.57% (inactive) |
| CC1(c2ccccc2)OC(C(=O)O)=CC1=O (stereo not given) | -8.75% (inactive) |
| COC(=O)c1ccccc1C(=O)c1ccc(OCCN2CCCCC2)cc1 | 8.98% (inactive) |
| CCCCCOC(=O)Nc1nc(=O)n([C@@H]2O[C@H](C)[C@@H](O)[C@H]2O)cc1F | 9.51% (inactive) |
| Nc1ncnc2c1ncn2[C@@H]1O[C@H](COP(=O)(O)O)[C@@H](O)[C@H]1O | 5.41% (inactive) |
| CC(=O)NS(=O)(=O)c1ccc(N)cc1 | -4.17% (inactive) |
| C/C=C1\[C@H]2C=C(C)C[C@]1(N)c1ccc(=O)[nH]c1C2 | 1.09% (inactive) |
| CC1CCc2cc(F)cc3c(=O)c(C(=O)O)cn1c23 (stereo not given) | 5.82% (inactive) |
| O=C1C(c2[nH]c3ccccc3c2O)=Nc2ccccc21 | -4.02% (inactive) |
| Cc1cc(NC(=O)C2=C(O)c3ccccc3S(=O)(=O)N2C)no1 | -7.36% (inactive) |
| Cc1c(C)c2c(c(C)c1OC(=O)c1cccnc1)CC[C@@](C)(CCC[C@H](C)CCC[C@H](C)CCCC(C)C)O2 | 5.23% (inactive) |
